In assay [1] the target is Estrogen receptor beta (Homo sapiens) (UniProt Q92731). Description: qHTS assay to identify small molecule agonists of the estrogen receptor beta (ER-beta) signaling pathway (AID 1259377; active = well fitted activation curve with a large enough effect in the signal ratio in the repeat runs, not every such curve was filed as active; the % refers to the signal ratio). In outline:
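Agonist mode cell assay in GripTite HEK293T cells expressing an ER-beta fusion that drives beta-lactamase from an Upstream Activator Sequence; 16 hr compound exposure at 37C, then 2 h LiveBLAzer B/G FRET substrate at room temperature, fluorescence read-out.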
On the technique in general: In qHTS, concentration-response curves come from the screen itself.

Assay [2] can be described thus: qHTS assay to identify small molecule agonists of the androgen receptor (AR) signaling pathway in the presence of an antagonist - cell viability counter screen (AID 1259379).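 Also: MDA-kb2 human breast cancer cells carrying an MMTV luciferase reporter; series mostly up to about 92 µM; nearly all actives have a fitted effect of over 25% in size.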 In outline:
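A CellTiter-Fluor read-out measured viability of MDA-kb2 reporter cells (MMTV promoter with AR and GR response elements). Treatment: nilutamide 3.0uM final with compounds at 15 concentrations, 16 hr, 37C, 0% CO2.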

Assay [3] in a line: qHTS assay to identify small molecule agonists of the estrogen receptor beta (ER-beta) signaling pathway - cell viability counter screen (AID 1259380). Also: nearly all actives have a fitted effect of over 30% in size. Also: potency is read from the fitted curve at half-maximal effect. In outline: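 Cells used were ER-beta-UAS-bla HEK293T in medium with 2% charcoal-stripped FBS. They were treated for 16 hr at 37C. Viability came from CellTiter-Glo luminescence.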
A short description of assay [4]: qHTS assay to identify small molecule antagonists of the estrogen receptor beta (ER-beta) signaling pathway - cell viability counter screen (AID 1259382). Also: series mostly up to about 92 µM; nearly all actives have a fitted effect of over 55% in size. The method, boiled down:
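Agonist-stimulated (1nM E2) ER-beta-UAS-bla HEK293T cells are incubated with library compounds for 16 hr at 37C. Cell viability is then assessed in the reporter-assay wells by adding CellTiter-Glo and reading luminescence after 30 min.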

Assay [5] in a line: qHTS assay to identify small molecule agonists or antagonists of the thyroid stimulating hormone receptor (TSHR) signaling pathway - wild type cell line counter screen (AID 1259384; calls by dose curve). In outline: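 Counter screen in untransfected Hek293: compounds (15-point titration, triplicate) plus phosphodiesterase inhibitor Ro20-1724 added after 18 h plating; 30 min RT. Intracellular cAMP via competitive d2/cryptate immunoassay, 1 h incubation.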

Assay [6] addresses Thyrotropin receptor (Homo sapiens) (UniProt P16473). Description: qHTS assay to identify small molecule antagonists of the thyroid stimulating hormone receptor (TSHR) signaling pathway (AID 1259385; calls by dose curve; also: nearly all actives have a fitted effect of over 20% in size). In outline: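 Antagonist mode: compound-treated TSHR-expressing HEK293 cells were stimulated with 1.5 ng/mL TSH (final) in presence of Ro20-1724 for 30 min at RT. HTRF cAMP detection after 1 h; each compound tested at 15 concentrations, triplicate.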

Assay [7] is described as follows: qHTS assay to identify small molecule agonists of the estrogen receptor alpha (ER-alpha) signaling pathway in the presence of an antagonist - cell viability counter screen (AID 1259386).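 Also: series mostly up to about 92 µM; cells exposed to compounds for 22 h at 37 °C before the viability read; nearly all actives have a fitted effect of over 30% in size.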 The method, boiled down: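 ICI-182,780 at 10.0nM final accompanies the compound titration (15 concentrations, 22hr, 37C) on VM7Luc4E2 cells. The CellTiter-Fluor fluorescence readout runs in the same wells as the luciferase assay.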

Assay [8] deals with Progesterone receptor (Homo sapiens) (UniProt P06401). Description: qHTS assay to identify small molecule agonists of the progesterone receptor (PR) signaling pathway (AID 1346784; calls by dose curve; also: nearly all actives have a fitted effect of over 30% in size). The method, boiled down: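 Cells (PR-UAS-bla HEK 293T, GripTite) were plated in assay medium containing 2% charcoal-stripped FBS and incubated 6 hr. Test compounds in DMSO were added for 16 hr at 37C. FRET substrate was then loaded for 2 hr at room temperature before fluorescence reading.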
Chain of Progesterone receptor (Homo sapiens) (P06401 whole entry, looked up): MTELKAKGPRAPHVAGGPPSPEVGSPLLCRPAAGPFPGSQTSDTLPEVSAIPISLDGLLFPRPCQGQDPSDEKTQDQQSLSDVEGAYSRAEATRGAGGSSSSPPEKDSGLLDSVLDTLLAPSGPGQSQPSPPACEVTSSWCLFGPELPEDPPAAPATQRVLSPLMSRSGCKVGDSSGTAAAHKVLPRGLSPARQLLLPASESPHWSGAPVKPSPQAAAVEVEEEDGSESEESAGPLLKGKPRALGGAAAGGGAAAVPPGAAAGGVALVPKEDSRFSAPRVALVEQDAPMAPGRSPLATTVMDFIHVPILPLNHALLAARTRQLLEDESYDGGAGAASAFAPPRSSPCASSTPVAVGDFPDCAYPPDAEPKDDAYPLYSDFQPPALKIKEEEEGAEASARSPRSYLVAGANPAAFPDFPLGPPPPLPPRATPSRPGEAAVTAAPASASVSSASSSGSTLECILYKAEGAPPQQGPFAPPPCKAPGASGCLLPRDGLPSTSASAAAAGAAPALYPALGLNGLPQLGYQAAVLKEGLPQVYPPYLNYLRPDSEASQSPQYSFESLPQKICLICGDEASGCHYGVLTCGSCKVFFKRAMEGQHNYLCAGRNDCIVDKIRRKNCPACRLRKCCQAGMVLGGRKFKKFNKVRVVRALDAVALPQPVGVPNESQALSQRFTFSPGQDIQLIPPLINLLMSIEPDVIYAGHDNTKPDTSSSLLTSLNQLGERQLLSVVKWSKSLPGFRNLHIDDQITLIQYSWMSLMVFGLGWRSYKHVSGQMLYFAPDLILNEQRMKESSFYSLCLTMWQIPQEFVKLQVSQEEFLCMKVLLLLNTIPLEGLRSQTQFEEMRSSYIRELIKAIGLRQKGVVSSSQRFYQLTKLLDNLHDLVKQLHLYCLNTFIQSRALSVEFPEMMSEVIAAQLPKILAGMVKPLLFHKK

Assay [9] shares this target. As to the kind of experiment: qHTS assay to identify small molecule antagonists of the progesterone receptor (PR) signaling pathway (AID 1346795; active = well fitted inhibition curve with a large enough effect in the signal ratio in the repeat runs, not every such curve was filed as active; the % refers to the signal ratio). In outline:
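Antagonist mode: compounds tested against 1 nM (final) promegestone stimulation in HEK293T cells expressing PR-UAS-bla reporter, 16 hr at 37C, 5% CO2; beta-lactamase activity detected via B/G FRET substrate after 2 hr at room temperature.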

Assay [10] can be described thus: qHTS assay to identify small molecule agonists of the progesterone receptor (PR) signaling pathway - cell viability counter screen (AID 1346799; calls by dose curve; also: nearly all actives have a fitted effect of over 45% in size). The method, boiled down: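 Cells (PR-UAS-bla HEK293T) are plated at 3,000/well in 2% charcoal-stripped FBS medium, rested 6 hr, dosed and incubated 16 hr at 37C. CellTiter-Glo is then added and luminescence measured after 30 min at room temperature.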

Assay [11] is described as follows: qHTS assay to identify small molecule antagonists of the TGF-beta/Smad signaling pathway - cell viability counter screen (AID 1346824). Also: nearly all actives have a fitted effect of over 50% in size. The method, boiled down:
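Cytotoxicity counter-screen run in the same wells as the beta-lactamase Smad reporter read: CellTiter-Glo luminescence after 30 min at room temperature. HEK 293T SBE-bla cells had 5 hr compound exposure at 37 C with TGF-beta1 (0.25 ng/mL stock).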

The nature of assay [12]: qHTS assay to identify small molecule agonists of the TGF-beta/Smad signaling pathway - cell viability counter screen (AID 1346829). Also: top concentration of the series differs between compounds; nearly all actives have a fitted effect of over 45% in size. The method, boiled down: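 SBE-bla HEK 293T cells plated overnight, compound exposure 5 hr at 37 C. Viability read in the same wells by CellTiter-Glo luminescence after 30 min at room temperature, following the beta-lactamase read.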
A short description of assay [13]: qHTS assay to identify small molecule agonists of the TGF-beta/Smad signaling pathway (AID 1346859; active = well fitted activation curve with a large enough effect in the signal ratio in the repeat runs, not every such curve was filed as active; the % refers to the signal ratio; also: series mostly up to about 77 µM). The method, boiled down:
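Reporter line: HEK 293T with stably integrated SBE-controlled beta-lactamase. Compound exposure lasts 5 hr at 37 C and 5% CO2; substrate loading follows for 2 hr at room temperature, with emission read at 460 and 530 nm.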

For assay [14], the target named is Thyrotropin-releasing hormone receptor (Homo sapiens) (UniProt P34981). Description: qHTS assay to identify small molecule antagonists of the thyrotropin-releasing hormone receptor (TRHR) signaling pathway (AID 1346877; active = well fitted inhibition curve with a large enough effect in the repeat runs, not every such curve was filed as active; also: series mostly up to about 51 µM). In outline:
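Screening used HEK293 cells engineered with TRHR, with a brief 5 min room-temperature compound exposure preceding addition of TRH to 1 nM. The read-out was kinetic calcium-dye fluorescence, concentration-response from 15 doses in triplicate.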

The target is the same in assay [15]. Description: qHTS assay to identify small molecule agonists of the thyrotropin-releasing hormone receptor (TRHR) signaling pathway (AID 1346891; calls by dose curve;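 also: HEK293 cells expressing TRHR with calcium dye readout; series mostly up to about 58 µM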). In outline: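 Cells: TRHR-Hek293, seeded and incubated 18 h. Dye loading: 2 h at 37 °C. Compound added from DMSO stock by pin tool. Read-out: kinetic calcium fluorescence over 3 min.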
The nature of assay [16]: qHTS assay to identify small molecule antagonists of the progesterone receptor (PR) signaling pathway - cell viability counter screen (AID 1346798). Also: series mostly up to about 92 µM; nearly all actives have a fitted effect of over 50% in size. In outline: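 Counter screen for cytotoxicity: viability of PR-UAS-bla HEK293T cells was measured with CellTiter-Glo luminescence following 16 hr compound exposure in the presence of R5020.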
Assay [17] addresses Androgen receptor (Homo sapiens) (UniProt P10275). As to the kind of experiment: qHTS assay to identify small molecule agonists of the androgen receptor (AR) signaling pathway in the presence of an antagonist (AID 1259381; calls by dose curve; also: nearly all actives have a fitted effect of over 15% in size). The method, boiled down:
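Using human MDA-kb2 cells with an MMTV promoter–luciferase construct (AR and GR response elements), agonist activity is scored under 3.0uM nilutamide (final) co-treatment; 16hr incubation, 37C, luminescence readout via ONE-Glo.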

Assay [18] concerns the target Estrogen receptor (Homo sapiens) (UniProt P03372). Description: qHTS assay to identify small molecule agonists of the estrogen receptor alpha (ER-alpha) signaling pathway in the presence of an antagonist (AID 1259383; calls by dose curve; also: top concentration of the series differs between compounds; nearly all actives have a fitted effect of over 15% in size). The method, boiled down: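 Using VM7Luc4E2 cells seeded 24hr before treatment, antagonist ICI-182,780 (10.0nM final) was added, followed by compounds at 15 concentrations. Plates incubated 22hr; ONE-Glo luminescence quantified reporter activity.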

The target of assay [19] is Estrogen receptor beta (Homo sapiens) (UniProt Q92731). As to the kind of experiment: qHTS assay to identify small molecule antagonists of the estrogen receptor beta (ER-beta) signaling pathway (AID 1259378; active = well fitted inhibition curve with a large enough effect in the signal ratio in the repeat runs, not every such curve was filed as active; the % refers to the signal ratio). In outline: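 Antagonist mode: compounds added to beta-lactamase reporter HEK293T ER-beta-UAS cells stimulated with E2 (1nM final), 16 hr at 37C. LiveBLAzer B/G FRET substrate, 2 hours room temperature, fluorescence read-out.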
Chain of Estrogen receptor beta (Homo sapiens) (Q92731 whole entry, looked up, the tested form may be a part): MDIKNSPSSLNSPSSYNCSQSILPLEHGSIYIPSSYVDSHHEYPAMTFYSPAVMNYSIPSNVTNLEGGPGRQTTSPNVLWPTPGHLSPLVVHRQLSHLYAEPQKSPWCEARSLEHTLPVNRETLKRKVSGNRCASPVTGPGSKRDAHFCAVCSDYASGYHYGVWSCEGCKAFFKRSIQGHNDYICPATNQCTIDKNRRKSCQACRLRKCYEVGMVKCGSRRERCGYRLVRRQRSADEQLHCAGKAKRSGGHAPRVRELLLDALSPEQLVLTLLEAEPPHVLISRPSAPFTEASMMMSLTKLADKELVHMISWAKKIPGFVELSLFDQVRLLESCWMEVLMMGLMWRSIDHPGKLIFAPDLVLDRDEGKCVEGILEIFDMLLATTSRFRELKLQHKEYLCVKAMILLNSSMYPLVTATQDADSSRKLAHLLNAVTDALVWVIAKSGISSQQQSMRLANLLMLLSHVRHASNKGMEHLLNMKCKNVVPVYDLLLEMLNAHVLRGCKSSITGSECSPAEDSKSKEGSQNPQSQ

SMILES strings stand for the structures. A number with no mark means an inactive call. Records with an inconclusive call do not appear. Active and inactive are the calls of the source. Unless noted, calls follow the shape of the dose curve; as a rule, active = well fitted curve in the direction sought with a large enough effect in the repeat runs; inconclusive = weak or mixed curves; inactive = no such curve, though single readings can be large; an effect the other way counts as inactive or inconclusive.

Chain of Thyrotropin receptor (Homo sapiens) (P16473 whole entry, looked up): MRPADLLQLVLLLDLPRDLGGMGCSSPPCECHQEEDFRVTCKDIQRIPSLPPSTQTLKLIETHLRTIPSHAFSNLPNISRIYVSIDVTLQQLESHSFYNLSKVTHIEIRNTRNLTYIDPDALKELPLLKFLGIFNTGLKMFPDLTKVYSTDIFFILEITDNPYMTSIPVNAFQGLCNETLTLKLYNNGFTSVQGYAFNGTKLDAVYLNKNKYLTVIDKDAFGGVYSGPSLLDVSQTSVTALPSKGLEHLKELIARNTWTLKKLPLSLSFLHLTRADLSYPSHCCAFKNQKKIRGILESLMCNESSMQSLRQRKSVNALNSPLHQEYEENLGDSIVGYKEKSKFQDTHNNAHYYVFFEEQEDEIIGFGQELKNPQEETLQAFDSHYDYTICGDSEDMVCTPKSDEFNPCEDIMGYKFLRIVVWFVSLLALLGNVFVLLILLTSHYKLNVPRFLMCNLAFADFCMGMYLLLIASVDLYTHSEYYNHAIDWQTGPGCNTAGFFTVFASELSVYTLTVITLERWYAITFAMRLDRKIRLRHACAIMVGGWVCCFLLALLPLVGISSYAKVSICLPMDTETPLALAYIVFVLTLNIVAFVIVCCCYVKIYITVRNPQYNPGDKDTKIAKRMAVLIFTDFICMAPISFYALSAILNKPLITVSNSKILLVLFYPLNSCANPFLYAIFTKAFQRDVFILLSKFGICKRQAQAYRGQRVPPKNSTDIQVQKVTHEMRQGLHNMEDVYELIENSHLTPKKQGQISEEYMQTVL
Chain of Thyrotropin-releasing hormone receptor (Homo sapiens) (P34981 whole entry, looked up): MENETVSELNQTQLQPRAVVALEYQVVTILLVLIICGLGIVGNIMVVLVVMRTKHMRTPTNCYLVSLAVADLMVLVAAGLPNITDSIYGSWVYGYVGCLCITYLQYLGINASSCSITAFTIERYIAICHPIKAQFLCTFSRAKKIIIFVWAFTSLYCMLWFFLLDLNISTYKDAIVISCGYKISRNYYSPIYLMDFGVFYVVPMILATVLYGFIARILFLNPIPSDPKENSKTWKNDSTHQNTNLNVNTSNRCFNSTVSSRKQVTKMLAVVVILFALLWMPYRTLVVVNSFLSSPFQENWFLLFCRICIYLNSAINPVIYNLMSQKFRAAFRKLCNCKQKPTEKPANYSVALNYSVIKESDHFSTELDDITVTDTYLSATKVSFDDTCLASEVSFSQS
Chain of Estrogen receptor (Homo sapiens) (P03372 whole entry, looked up): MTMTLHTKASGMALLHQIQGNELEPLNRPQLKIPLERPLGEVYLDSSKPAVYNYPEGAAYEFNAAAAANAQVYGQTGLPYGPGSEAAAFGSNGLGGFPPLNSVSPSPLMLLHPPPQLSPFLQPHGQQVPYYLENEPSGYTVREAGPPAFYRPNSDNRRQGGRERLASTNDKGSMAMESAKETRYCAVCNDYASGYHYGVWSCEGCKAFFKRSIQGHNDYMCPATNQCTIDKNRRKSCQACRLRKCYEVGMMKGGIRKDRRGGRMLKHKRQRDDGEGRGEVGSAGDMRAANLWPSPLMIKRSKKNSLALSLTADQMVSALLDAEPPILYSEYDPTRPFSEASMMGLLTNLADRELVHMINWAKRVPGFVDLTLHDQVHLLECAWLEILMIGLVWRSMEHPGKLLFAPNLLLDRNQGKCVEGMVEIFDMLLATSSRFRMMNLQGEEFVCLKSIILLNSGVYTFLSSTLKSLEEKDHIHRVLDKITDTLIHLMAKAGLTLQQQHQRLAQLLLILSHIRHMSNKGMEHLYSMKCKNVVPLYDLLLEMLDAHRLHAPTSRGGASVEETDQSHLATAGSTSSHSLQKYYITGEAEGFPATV
Chain of Androgen receptor (Homo sapiens) (P10275 whole entry, looked up): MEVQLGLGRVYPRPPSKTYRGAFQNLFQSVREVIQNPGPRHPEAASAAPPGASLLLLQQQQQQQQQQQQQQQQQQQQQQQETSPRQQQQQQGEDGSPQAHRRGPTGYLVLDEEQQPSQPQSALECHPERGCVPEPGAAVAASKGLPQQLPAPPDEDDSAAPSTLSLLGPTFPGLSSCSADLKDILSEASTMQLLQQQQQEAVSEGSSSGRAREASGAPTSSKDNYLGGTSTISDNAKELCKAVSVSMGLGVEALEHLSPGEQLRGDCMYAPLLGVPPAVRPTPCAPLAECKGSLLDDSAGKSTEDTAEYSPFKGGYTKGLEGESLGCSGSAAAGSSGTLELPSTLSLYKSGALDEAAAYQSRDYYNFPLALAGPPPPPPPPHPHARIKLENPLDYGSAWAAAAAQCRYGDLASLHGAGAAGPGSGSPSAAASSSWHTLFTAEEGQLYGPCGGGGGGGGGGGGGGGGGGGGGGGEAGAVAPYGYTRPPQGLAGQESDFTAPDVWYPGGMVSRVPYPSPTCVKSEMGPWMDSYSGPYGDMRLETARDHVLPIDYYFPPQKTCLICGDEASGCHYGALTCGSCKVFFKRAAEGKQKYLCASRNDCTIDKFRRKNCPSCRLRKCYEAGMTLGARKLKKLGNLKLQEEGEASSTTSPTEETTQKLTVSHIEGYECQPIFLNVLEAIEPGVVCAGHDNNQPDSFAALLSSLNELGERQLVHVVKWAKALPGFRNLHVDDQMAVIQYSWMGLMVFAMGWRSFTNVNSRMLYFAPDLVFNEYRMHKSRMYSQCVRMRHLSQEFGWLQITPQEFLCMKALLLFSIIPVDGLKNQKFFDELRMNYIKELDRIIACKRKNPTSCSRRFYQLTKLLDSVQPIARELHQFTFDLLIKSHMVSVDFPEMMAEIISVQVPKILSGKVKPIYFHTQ

For the compound `CC(C)Nc1nc(N)nc(Cl)n1`, the outcome in assay [1], in [4], in [5], in assay [11], in [12] and in assay [13] was inactive. Also, in assay [14], the result was inactive. The Potency entry in assay [2], in assay [3], in assay [6], in assay [7], in [8] and in assay [9] was “inactive” in each case. In addition, the Potency result in assay [10] and in assay [15] was “inactive” each time.

Turning to `CC1(C)O[C@@H]2C[C@H]3[C@@H]4CCC5=CC(=O)CC[C@]5(C)[C@@]4(F)[C@@H](O)C[C@]3(C)[C@]2(C(=O)CCl)O1`, the result in [1], in assay [5], in assay [11], in assay [12] and in assay [13] was inactive. Also, the Potency entry in [2], in assay [7], in assay [16] and in [10] was “inactive” each time.

`NC(=O)NS(=O)(=O)c1ccc(Cl)cc1`: the Potency entry in assay [2], in [3], in [17], in [18], in [6] and in assay [7] was “inactive” each time. The Potency entry in assay [16] and in assay [15] was “inactive” throughout. Also, the compound was classed as inactive in assay [4], in assay [5], in assay [11], in [12], in assay [13] and in assay [14].

As to `CCNCCO`, the Potency result in assay [2], in [3], in [6], in assay [7], in assay [9] and in [16] was “inactive” each time. For the same compound, the Potency entry in assay [10] is “inactive”. In addition, the call in assay [4], in assay [5], in assay [11], in [12], in assay [13] and in assay [14] was inactive.

On to `CCCCNc1cc(C(=O)O)cc(S(N)(=O)=O)c1Oc1ccccc1`, for which the Potency result in assay [2], in assay [6], in assay [7], in [8], in assay [9] and in [10] was “inactive” throughout. Also, the outcome in assay [4], in assay [5], in [11], in assay [12], in assay [13] and in assay [14] was inactive.

For `Cc1nc(N)nc(N)c1-c1ccc(Cl)c(Cl)c1`, the compound was classed as inactive in assay [1], in assay [13] and in assay [14]. Besides, the Potency entry in assay [2], in [18], in assay [7], in assay [8], in assay [10] and in assay [15] was “inactive” each time. Moreover, the Potency in assay [3] was 2660 nM (active).

Regarding `CCc1cc(Cl)c(OC)c(C(=O)NC[C@@H]2CCCN2CC)c1O`, the Potency result in assay [2], in assay [7], in assay [8] and in assay [9] was “inactive” throughout. For the same compound, the compound was called inactive in assay [4], in [11], in assay [12] and in assay [13].

With `CC(C)(C)c1ccc(OC(=O)c2ccccc2O)cc1`, the Potency result in [19], in assay [2], in [7], in assay [9], in assay [16] and in [10] was “inactive” throughout. The compound was called inactive in assay [4], in assay [5], in assay [11], in [12] and in assay [13].

For the compound `NS(=O)(=O)c1cc(-c2nn[nH]n2)c(NCc2cccs2)cc1Cl`, the call in [1], in assay [5], in [11], in assay [12], in [13] and in assay [14] was inactive. The Potency entry in assay [2], in assay [3], in assay [6], in assay [7], in assay [8] and in [9] was “inactive” throughout. Besides, the Potency result in assay [16], in [10] and in assay [15] was “inactive” each time.

The record behind these values is PubChem BioAssay (Tox21).
